# The supplement of paper PMC6992640
# System: HCI16 (cells of a triple-negative basal-like breast cancer xenograft)
# Test: cell viability (% of vehicle); higher = less cytotoxic
# Conditions: 10 µM; 72 h
# 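Further: PDX cells carrying CMV promoter-driven luciferase, viability read as total photon flux per second by IVIS imaging following D-luciferin, vehicle control 0.1% DMSO.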
row,Structure (SMILES),cell viability
1,COC(=O)C(c1ccccc1Cl)N1CCc2sccc2C1.O=S(=O)(O)O (centres undefined) [Clopidogrel],101
2,CC(C)(C)C(=O)C(Oc1ccc(Cl)cc1)n1ccnc1 (centres undefined) [Climbazole],131
3,CCCN(CCC)CCc1cccc2c1CC(=O)N2.Cl [Ropinirole HCl],102
4,CCCC(=O)Nc1ccc(OCC(O)CNC(C)C)c(C(C)=O)c1.Cl (centres undefined) [Acebutolol HCl],156
5,O=C(O)C=Cc1ccccc1 [Cinnamic acid],121
6,Nc1nc(=O)c2nc(CNc3ccc(C(=O)NC(CCC(=O)O)C(=O)O)cc3)cnc2[nH]1 (centres undefined) [Folic acid],117
7,OCC(O)CN1CCN(c2ccccc2)CC1 (centres undefined) [Dropropizine],94.3
8,CN(C)CCC(c1ccccc1)c1ccccn1.O=C(O)C=CC(=O)O (centres undefined) [Pheniramine Maleate],132
9,CC(C)(C)c1cc(NC(=O)Nc2ccc(-c3cn4c(n3)sc3cc(OCCN5CCOCC5)ccc34)cc2)no1 [Quizartinib (AC220)],127
10,O=c1nc[nH]c2c1ncn2C1CCC(CO)O1 (centres undefined) [Didanosine],90.8
11,CC1(C)SC2C(NC(=O)Cc3ccccc3)C(=O)N2C1C(=O)[O-].[Na+] (centres undefined) [Penicillin G Sodium],111
12,CCCCC(=O)N(Cc1ccc(-c2ccccc2-c2nnn[nH]2)cc1)[C@H](C(=O)O)C(C)C.CCOC(=O)[C@H](C)C[C@@H](Cc1ccc(-c2ccccc2)cc1)NC(=O)CCC(=O)O,112
13,Clc1ccc(COC(Cn2ccnc2)c2ccc(Cl)cc2Cl)c(Cl)c1 (centres undefined) [Miconazole],120
14,O=C(O)[C@H](O)[C@@H](O)C(=O)O.c1cnc2cc3c(cc2n1)C1CNC[C@@H]3C1 [Varenicline Tartrate],153
15,CN(C)CCC(c1ccc(Cl)cc1)c1ccccn1.O=C(O)C=CC(=O)O (centres undefined) [Chlorpheniramine Maleate],126
16,Nc1nc(CC(=O)Nc2ccc(CCNCC(O)c3ccccc3)cc2)cs1 (centres undefined) [Mirabegron (YM178)],137
17,CCCS(=O)c1ccc2nc(NC(=O)OC)[nH]c2c1 (centres undefined) [Albendazole Oxide],106
18,C=C1C(CO)C(O)CC1n1cnc2c(=O)nc(N)[nH]c21.O (centres undefined) [Entecavir Hydrate],108
19,Cc1ccccc1C(OCCN(C)C)c1ccccc1.O=C(O)CC(O)(CC(=O)O)C(=O)O (centres undefined) [Orphenadrine Citrate],138
20,CCC(C)C(=O)OC1CC(C)C=C2C=CC(C)C(CCC3CC(O)CC(=O)O3)C21 (centres undefined) [Lovastatin],142

row,Structure (SMILES),cell viability
1,CN1CCC(=C2c3ccccc3CCc3sccc32)CC1.O=C(O)CC(O)C(=O)O [Pizotifen Malate],111
2,COCCCOc1cc(CC(CC(N)C(O)CC(C(=O)NCC(C)(C)C(N)=O)C(C)C)C(C)C)ccc1OC.COCCCOc1cc(CC(CC(N)C(O)CC(C(=O)NCC(C)(C)C(N)=O)C(C)C)C(C)C)ccc1OC.O=C(O)C=CC(=O)O (centres undefined) [Aliskiren Hemifumarate],148
3,CC(C)C(N)C(=O)OCCOCn1cnc2c(=O)nc(N)[nH]c21.Cl (centres undefined) [Valaciclovir HCl],106
4,CC1CCOC2Cn3cc(C(=O)NCc4ccc(F)cc4F)c(=O)c(O)c3C(=O)N12 (centres undefined),124
5,CC(S)C(=O)NCC(=O)O (centres undefined) [Tiopronin (Thiola)],99.3
6,CCCCC(=O)OC1CCC2C3CCc4cc(O)ccc4C3CCC12C (centres undefined) [Estradiol valerate],137
7,NC1CCCCC1N.O=C([O-])C(=O)[O-].[Pt+2] (centres undefined) [Oxaliplatin],118
8,COc1cc(Nc2ncc3c(n2)-c2ccc(Cl)cc2C(c2c(F)cccc2OC)=NC3)ccc1C(=O)O [MLN8237 (Alisertib)],87.9
9,C[N+](C)(CCOc1ccccc1)Cc1ccccc1.O=C(O)c1cc2ccccc2cc1[O-] [Bephenium Hydroxynaphthoate],104
10,CCC(C(C)O)n1ncn(-c2ccc(N3CCN(c4ccc(OCC5COC(Cn6cncn6)(c6ccc(F)cc6F)C5)cc4)CC3)cc2)c1=O (centres undefined) [Posaconazole],94.5
11,NC(=O)C1CCCc2c1[nH]c1ccc(Cl)cc21 (centres undefined),121
12,Nc1cc(C(Cl)=C(Cl)Cl)c(S(N)(=O)=O)cc1S(N)(=O)=O [Clorsulon],169
13,Nc1nc(=O)c2ncn(COC(CO)CO)c2[nH]1 [Ganciclovir],126
14,CNNCc1ccc(C(=O)NC(C)C)cc1.Cl [Procarbazine HCl],87.6
15,CC(=O)N1CCN(c2ccc(OCC3COC(Cn4ccnc4)(c4ccc(Cl)cc4Cl)O3)cc2)CC1 (centres undefined) [Ketoconazole],122
16,COC(=O)C1=C(C)NC(C)=C(C(=O)OC(C)C)C1c1cccc2nonc12 (centres undefined) [Isradipine (Dynacirc)],117
17,Br.CN1CCCC1Cc1c[nH]c2ccc(CCS(=O)(=O)c3ccccc3)cc12 (centres undefined) [Eletriptan HBr],113
18,CCN(CC)CCOC(=O)C(c1ccccc1)c1ccccc1.Cl [Adiphenine HCl],110
19,CCCN1CCCCC1C(=O)Nc1c(C)cccc1C.Cl.O (centres undefined) [Ropivacaine hydrochloride monohydrate],117
